# IL-1B inflam inh – blocks inflammasome-driven IL-1 beta release; THP-1 LPS/ATP IL-1B secretion, AlphaLISA, 16 h; active compounds read low; 360,000 tested, 4.7% active; activity change, % at 57.5 µM; in the data active = activity change below about -50%; inconclusive = mostly about -30% to -49%
#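 THP-1 cells pretreated 1 hr with compounds (up to 57.5 uM final), then stimulated with LPS (250 ng/mL final) plus ATP (1.25 mM final); secreted IL-1B measured by AlphaLISA after 16 hr, decreased signal indicating inhibition.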
# VP16 counter – counter-screen for ROR gamma inhibitors: Gal4-VP16 reporter | Drosophila S2 Gal4-VP16 UAS-luciferase, luminescence, 20 h | Potency, µM (series often up to 53.6 µM), inactives show top-dose activity, negative = inhibition, hits mostly inhibitors | 310,000 tested, 3.5% active;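 also: Gal4-VP16 expression switched on by copper sulfate through the metallothionein promoter; potency is read from the fitted curve at half-maximal effect; nearly all actives have a fitted effect of over 50% in size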
# DT40 TDP1 no CPT – qHTS for Inhibitors of human tyrosyl-DNA phosphodiesterase 1 (TDP1): qHTS in cells in absence of CPT; 420,000 tested, 15% active; DT40 Tdp1-/- hTDP1 cells, no CPT, ATP luminescence, 48 h; Potency, µM (doses to about 46.2 µM), inactives show top-dose activity change, negative = growth inhibition, most hits filed as inhibitors; AID 686978, 2013; also: potency is read from the fitted curve at half-maximal effect; nearly all actives have a fitted effect of over 55% in size
#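 Chicken DT40 Tdp1-/- cells complemented with human TDP1, screened without camptothecin (DMSO vehicle only), 400 cells/well. Compounds pin-transferred, cells incubated at 37 °C for at least 48 hr. Growth read as ATP-dependent luminescence (CellTiter-Glo, 30 min at RT).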
# LDHA block – LDHA (human) enzyme inhibition. P00338. purified LDHA, NADH/diaphorase-resazurin fluorescence; active compounds read low. activity change, % (values are at about 110 or 230 µM). 480,000 tested, 0.15% active. AID 1347041; in the data active = activity change below about -30%; inconclusive = mostly about -25% to -30%;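 also: plate controls were DMSO wells for no effect and wells without enzyme for full effect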
#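 LDH5 2 nM; NADH 0.06 mM, pyruvate 0.2 mM; 200 mM Tris pH 7.4, EDTA, Tween-20; 5 min RT. Detection: diaphorase 0.133 mg/mL + resazurin 37 µM, fluorescence ex540/em590 at 0 and 20 min; normalized to enzyme-free and DMSO wells.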
# TDP1 cell CPT – DT40-hTDP1 cell growth loss with CPT. AID 686979. chicken DT40 Tdp1-/-;hTDP1 cells + 20 nM CPT, ATP luminescence, 48 h. Potency, µM (top dose mostly 46.2 µM), for inactives: top-dose activity change, negative = growth inhibition, hits mostly inhibitors. 420,000 tested, 12% active; also: potency is read from the fitted curve at half-maximal effect; nearly all actives have a fitted effect of over 55% in size
#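 Chicken DT40 Tdp1-/- cells stably complemented with human TDP1 were seeded at 400 cells/well in medium containing 20 nM camptothecin, exposed to pin-transferred compounds, and grown at 37 °C for at least 48 hr. Viability was read as ATP luminescence.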
# RORgamma inh – blocks mouse ROR gamma transcriptional activity; Potency, µM (highest dose often 53.6 µM), for inactives: at the top dose activity change, negative = inhibition, actives largely listed as inhibitors; 310,000 tested, 5.4% active; P51450; AID 2551; Drosophila S2 Gal4-RORgamma UAS-luciferase reporter, 20 h; also: potency is read from the fitted curve at half-maximal effect; nearly all actives have a fitted effect of over 60% in size
# Target sequence (P51450 whole entry, looked up, the tested form may be a part): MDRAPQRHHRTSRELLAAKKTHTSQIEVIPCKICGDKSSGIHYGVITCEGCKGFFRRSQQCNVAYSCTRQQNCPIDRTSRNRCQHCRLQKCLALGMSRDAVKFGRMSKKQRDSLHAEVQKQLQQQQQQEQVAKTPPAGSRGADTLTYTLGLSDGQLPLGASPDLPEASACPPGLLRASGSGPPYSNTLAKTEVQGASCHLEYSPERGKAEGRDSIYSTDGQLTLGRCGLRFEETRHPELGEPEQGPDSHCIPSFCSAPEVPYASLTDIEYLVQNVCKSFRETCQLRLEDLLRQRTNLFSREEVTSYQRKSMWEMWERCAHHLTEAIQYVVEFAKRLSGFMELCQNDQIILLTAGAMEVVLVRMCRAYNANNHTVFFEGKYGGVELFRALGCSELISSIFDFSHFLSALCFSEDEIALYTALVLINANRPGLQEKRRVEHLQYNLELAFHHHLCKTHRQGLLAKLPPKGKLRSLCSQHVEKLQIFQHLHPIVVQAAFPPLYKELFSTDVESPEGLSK
#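 Stable Schneider cell line, Gal4 DNA-binding domain fused to ROR gamma, UAS-luciferase. Cmpd 1 hr RT → CuSO4 700 uM final → 20 hr RT → luciferase reagent 10 min → luminescence.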
# * = called active by the depositor; u = inconclusive; x = no result given. Rows were chosen to be rich in hits. Some 18% of all compounds tested hit in one or more screens of this group. Unless noted, calls follow the shape of the dose curve; as a rule, active = well fitted curve in the direction sought with a large enough effect; inconclusive = small, poorly fitted or top-dose-only effect, or another doubt; inactive = no such curve, though single readings can be large; an effect the other way counts as inactive or inconclusive. Unless noted, % is scaled to controls: 0 for no effect and ±100 for the full control effect.
SMILES,IL-1B inflam inh,VP16 counter,DT40 TDP1 no CPT,LDHA block,TDP1 cell CPT,RORgamma inh
Cc1ccc(/C=C/C(=O)c2cc3ccccc3oc2=O)cc1,x,x,x,2.8,x,x
N#Cc1ccc(C(=O)N2CCCCC2c2cc(C(=O)Nc3ccc4c(c3)OCO4)no2)cc1 (stereo not drawn),-16.5,x,23.1µM*,-2.8,u,x
CN1CCC2(CC1)N=C(c1ccc(F)cc1)C(=S)N2C(=O)c1ccccc1,0.0,u,11.6µM*,-1.6,7.31µM*,u
Cn1c(Cl)cnc1COC(=O)CC12CC3CC(CC(Br)(C3)C1)C2,x,x,x,-0.3,x,x
Cc1cccc(NC(=S)N=Nc2c(O)n(C)c3ccc(S(=O)(=O)N4CCOCC4)cc23)c1,3.2,0.708µM*,3.26µM*,4.5,3.66µM*,0.126µM*
CN(CC(=O)Nc1cccc(F)c1)C(=O)/C=C/c1ccc2ccccc2n1,-50.7*,-10.8%,0.2%,-0.9,u,12.2%
COc1ccc(C(=O)/C=C/c2ccc(O)cc2)c(O)c1C/C=C(\C)CCC=C(C)C,-86.5*,x,u,-9.2,u,x
CC(NC(=O)c1cc(F)cc(F)c1)c1cccc(NS(C)(=O)=O)c1 (stereo not drawn),x,x,x,5.8,x,x
Cc1cccc(NC(=O)c2n[nH]nc2Nc2ccc(Cl)cc2)c1C,x,x,x,2.6,x,x
COC(=O)CCCC1=CC2=C(c3ccccc3)C(=O)C(C)(OC(=O)C3CCCC3)C(=O)C2=CN1C1CCCC1 (stereo not drawn),25.2,-2.0%,16.4µM*,-7.1,u,9.6%
O=C(CSc1n[nH]c(-c2ccccc2)n1)Nc1ccccc1C(F)(F)F,x,x,x,-4.5,x,x
COc1cc2c(cc1NC(=O)c1ccncc1)oc1ccccc12,-17.3,2.2%,20.6µM*,-2.8,u,u
O=C1CCN(Cc2ccccc2)CCN1[C@H](CSc1ccccc1)Cc1ccccc1,-22.6,2.0%,20µM*,-0.2,23.1µM*,35.2%
C=CC[C@@H]1/C=C(\C)C[C@H](C)C[C@H](OC)[C@H]2O[C@@](O)(C(=O)C(=O)N3CCCC[C@H]3C(=O)O[C@H](/C(C)=C/[C@@H]3CC[C@@H](O)[C@H](OC)C3)[C@H](C)[C@@H](O)CC1=O)[C@H](C)C[C@@H]2OC,x,-6.3%,2.99µM*,x,3.35µM*,u
Cc1nn(Cc2ccccc2Cl)c(C)c1C(=O)N(C)CC(=O)Nc1cccc(F)c1,-4.9,x,16.4µM*,-4.0,u,x
CCCCc1ccc(NC(=S)NCCc2ccc(F)cc2)cc1,-109.5*,5.62µM*,u,4.6,u,2.24µM*
Cn1c(N)c(N=Nc2ccc(S(N)(=O)=O)cc2)c(=O)n(C)c1=O,-16.1,1.1%,5.4%,-14.5,10.7%,1.5%
CC1CCN(S(=O)(=O)c2ccc(NC(=O)C3=COCCO3)cc2)CC1,x,x,x,4.2,x,x
Cc1ccc(NC(=O)c2ccc3c(=O)n4nc(Nc5ccccc5C)sc4nc3c2)cc1C,x,x,5.8µM*,3.9,2.91µM*,x
CN(C)C(=O)/C=C\c1cn(-c2ccccc2)nc1-c1ccc2c(c1)OCCO2,u,-5.1%,u,-9.6,u,u
OCCC#CCN1CCCCC1,x,x,x,2.1,x,x
Cc1ccc(Cn2cc(CN3CC(N4CCCCC4)CS3(=O)=O)nn2)cc1 (stereo not drawn),19.2,x,-20.8%,2.4,-12.8%,x
CC(C)N(Cc1ccccc1)C(=O)C1CCN(c2ncnc3c2nc2n3CCCCC2)CC1,-2.5,-5.3%,18.4µM*,3.1,u,10.5%
Cc1cc(C(=O)N/N=C/c2ccc(-c3cccc([N+](=O)[O-])c3)o2)n[nH]1,-11.6,-10.3%,3.4%,-2.8,-9.6%,-18.5%
COc1cc(CNCCO)cc(Cl)c1OCc1ccc(Cl)cc1Cl,-83.4*,-7.6%,20.6µM*,0.5,u,-2.0%
SMILES,IL-1B inflam inh,VP16 counter,DT40 TDP1 no CPT,LDHA block,TDP1 cell CPT,RORgamma inh
CCOc1ccccc1C(=O)Nc1c(C(=O)Nc2ccc(F)cc2)oc2ccccc12,x,x,2.31µM*,-5.3,4.11µM*,x
Cc1cccc(C(=O)OCC(=O)N(C)CC(=O)Nc2ccc(Cl)c(C(F)(F)F)c2)c1,0.0,x,u,-0.5,14.6µM*,x
CCOC(=O)c1c(NC(=O)CSc2nnc(-c3ccco3)o2)sc(C(C)=O)c1C,18.0,-7.3%,13µM*,-0.1,u,-24.1%
COc1ccc(N(C(=O)c2ccco2)S(=O)(=O)c2cc(Cl)c(Cl)cc2Cl)cc1,38.6,3.5%,u,0.6,18.4µM*,15.9%
C/C(=N\NC(=O)c1ccc(C(C)(C)C)cc1)c1ccc2ccccc2c1,x,x,x,-10.9,x,x
O=C(Nc1ccc(Cl)cc1F)c1ccccc1OCC1CCCO1 (stereo not drawn),x,x,x,-3.9,x,x
O=C(COc1cccc2ccccc12)N/N=C/c1ccc(Sc2nc3ccccc3s2)o1,-5.4,-1.2%,20.6µM*,2.0,u,-32.5%
Cn1cccc1/C=C1\SC(=Nc2ccc(O)cc2)NC1=O,131.7,7.3%,0.0231µM*,-5.1,0.0411µM*,2.2%
CCn1cc(/C=C/C(=O)Nc2ccc(C)cc2Br)cn1,-28.8,-17.1%,u,-13.5,15.8%,u
COCCCn1c(C)cc(C(=O)CN2C(=O)NC(Cc3c[nH]c4ccccc34)C2=O)c1C (stereo not drawn),x,x,x,-13.7,x,x
CN(CC(=O)Nc1cc(S(=O)(=O)N2CCCC2)ccc1Cl)Cc1nc2ccccc2c(=O)[nH]1,0.0,x,20.6µM*,-3.2,u,x
COc1ccc(OC)c(NC(=O)C2(C)CCN2C(C)C)c1 (stereo not drawn),0.0,x,-21.8%,2.2,-18.5%,x
CCOC(=O)N1CCN(C(=O)C2CCN(C(=O)c3cc4sccc4n3CC)CC2)CC1,7.6,-11.7%,u,-6.0,-21.0%,u
CC1CCc2nc3ccccc3c(C(=O)OCC(=O)NC3CCS(=O)(=O)C3)c2C1 (stereo not drawn),-7.6,7.1%,-26.6%,-7.1,-1.7%,0.5%
